# Measured values as given in the OligoGym collection.
# Molecular target: CDKL2
# Test: pooled miR-30 sensor sort-seq; sequence = guide strand
# Conditions: shRNA
# Further: reference of the scale not given here.
row,Sequence,sensor-assay potency score (higher = more potent)
1,TAGATAAAGAAACATTTCTGGC,-0.719
2,TACTTTTAACTGTAGTTCTTGG,-0.4
3,TAGTAACTTGATTTCTCGCATT,-0.927
4,TTTCAGGCAACCTTACTCCAGC,-0.594
5,TTAGATAAAGAAACATTTCTGG,0.295
6,TTTGTCATCGTCACTTTCTAAG,-0.977

# Molecular target: CDKN2B
# Test: as above
# Conditions: shRNA
row,Sequence,sensor-assay potency score (higher = more potent)
1,TTTCTTAGTCTGACCTCTGCAC,0.0018
2,TAGCATCTGTCGTCGCTTGCAC,-0.163
3,TTTAGCATCTGTCGTCGCTTGC,0.0347
4,TGCACCGGTCGGGTGAGAGTGG,-1.46
5,TTCCAGGAGCTGTCGCACCTTC,-0.732
6,TGCGCAGGTACCCTGCAACGTC,-1.43
7,TTTTTCAGCAATCTTTTGGGAA,-0.00426
8,AGGTACCCTGCAACGTCGCGGT,-1.5
9,TGTCGCACCTTCTCCACTAGTC,-0.304
10,TAGTCTGACCTCTGCACCCTGA,-1.07
11,ATCATGCACCGGTCGGGTGAGA,-1.72
12,TTTACTGCATAAGTGCATCTAT,0.135
13,TTGACTCCGTTGGGATCCGCGC,-1.43
14,TTGGAGTGAACGCATCGACTGC,-0.833
15,TTTTAGCATCTGTCGTCGCTTG,0.0607
16,TATTTCTTAGTCTGACCTCTGC,-0.197
17,TCATCCTGTGTAGTCTGCCTGC,-0.705
18,TCCCGAAACGGTTGACTCCGTT,-1.06
19,TATAATGATCAAGCAACCCTGG,0.0689
20,TAATTTACTGCATAAGTGCATC,-0.823
21,TAAGAAAATAAAGTCGTTGTGG,0.511
22,AAACGGTTGACTCCGTTGGGAT,-1.42
23,TTAACTGAGAGCCACTAGTTAT,-1.26

# Molecular target: CEACAM7
# Test: as above
# Conditions: shRNA
row,Sequence,sensor-assay potency score (higher = more potent)
1,TATTGTCTCTCGACCGTTGTGT,0.904
2,AATATCTTTGTTCTCCACCGGA,-0.351
3,TTGACTTATATTTTTTACATAT,-1.26
4,TAGAATTGTCTGGTTACTTCTT,-0.107
5,TATCCTATAATTCGATAGTTGG,-0.535
6,AAGATTTTCTTTTATAACGTGT,0.163
7,TAAAACCACAATATCTTTGTTC,0.0103
8,TGACTCATAGCGGACATTCAGG,-0.817
9,TATATTGTCTCTCGACCGTTGT,-0.124
10,TAGAGGTCTAACTCTAACAGGG,-0.585
11,TATAATTCGATAGTTGGCATGC,-0.121
